Compound activity: PubChem, National Center for Advancing Translational Sciences (NCATS)
The full list was thinned out, with hits kept by preference.
nsP2pro inh = Primary qHTS for inhibitors of NSP2Pro chikungunya virus (CHIKV) | FRET peptide cleavage, nsP2pro, fluorescence 1 h | Potency, µM (doses to about 24.9 µM), inactives show at the top dose activity change, negative = inhibition, actives largely listed as inhibitors | 31,000 tested, 1.1% active | AID 1964107, 2024; note: nearly all actives have a fitted effect of over 60% in size
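Enzyme 150 nM, substrate 2.5 uM (both final); Tris-HCl 10 mM pH 8.0 + 0.01% Tween 20; cpd up to 25 uM, 7 pts; 15 min preinc., 1 h RT; fluorescence ex 525/em 598.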
nsP2 cell sec = Secondary cell base assay for inhibitors of NSP2Pro Chikungunya virus (CHIKV) | Potency, µM (doses to about 51.1 µM), inactives show at the highest dose activity change, negative = inhibition, actives largely listed as inhibitors | 450 tested, 10% active | cell-based CHIKV nsP2 protease reporter assay | AID 1964100, 2024 | shares compounds with nsP2pro inh; note: nearly all actives have a fitted effect of over 70% in size
NSP2 full ctr = Selectivity profile for inhibitors of NSP2Pro chikungunya virus (CHIKV): Full length NSP2 enzyme counterscreen (CHIKV-NSP2); Full-length CHIKV NSP2 protease enzymatic counterscreen; shares compounds with nsP2pro inh; 410 tested, 39% active; Potency, µM (highest dose often 50.7 µM), for inactives: at the top dose activity change, negative = inhibition, usual class: inhibitors; note: nearly all actives have a fitted effect of over 65% in size
Furin counterscr = Selectivity profile for inhibitors of NSP2Pro chikungunya virus (CHIKV): Human furin counterscreen; shares compounds with nsP2pro inh; Recombinant human furin enzymatic counterscreen, fluorogenic substrate; Potency, µM (highest dose often 50.6 µM), inactives show at the highest dose activity change, negative = inhibition, hits mostly inhibitors; 410 tested, 6% active
NS23 peptide cs = Selectivity profile for inhibitors of NSP2Pro chikungunya virus (CHIKV): Endogenous NS2/3 peptide Counterscreen | 410 tested, 34% active | Purified CHIKV nsP2 protease, endogenous NS2/3 peptide cleavage | Potency, µM (top dose mostly 51 µM), without a hit: at the top dose activity change, negative = inhibition, usual class: inhibitors | shares compounds with nsP2pro inh | AID 1964103, 2024; note: nearly all actives have a fitted effect of over 55% in size
Papain cs = Selectivity profile for inhibitors of NSP2Pro chikungunya virus (CHIKV): Papain Counterscreen; purified papain protease activity, enzymatic inhibition; Potency, µM (top dose mostly 51 µM), without a hit: at the highest dose activity change, negative = inhibition, most hits filed as inhibitors; shares compounds with nsP2pro inh; AID 1964104, 2024; 410 tested, 5% active
nsP2pro confirm = Confirmatory qHTS for inhibitors of NSP2Pro chikungunya virus (CHIKV). shares compounds with nsP2pro inh. CHIKV nsP2 protease enzymatic activity, qHTS. Potency, µM (top dose mostly 25.5 µM), without a hit: at the top dose activity change, negative = inhibition, actives largely listed as inhibitors. 410 tested, 43% active. AID 1964105, 2024; note: nearly all actives have a fitted effect of over 75% in size
HCV NS3 counter = Selectivity profile for inhibitors of NSP2Pro chikungunya virus (CHIKV): NS34A-HCV Counterscreen; shares compounds with nsP2pro inh; HCV NS3/4A protease biochemical counterscreen; Potency, µM (doses to about 50.9 µM), usual class: inhibitors; 410 tested, 20% active; note: nearly all actives have a fitted effect of over 55% in size
* marks the source's active call; other numbers are inactive results; i = inactive; ? = inconclusive; [ ] = dose if it differs, or a comment. Calls come from the whole dose curve. % is set by controls: 0 for no effect and ±100 for the full control effect; potency is the fitted concentration of half-maximal effect.

SMILES | nsP2pro inh | others
COc1ccc(CCC(=O)N2CCC(Cc3nc(-c4ccc(OC)cc4)no3)CC2)cc1 | -2.3%
CC(=O)[C@@]1(O)CC[C@H]2[C@@H]3CCC4=CC(=O)CC[C@@H]4[C@H]3CC[C@@]21C | -3.0%
O=C(c1ccncc1)N1CC2CCC(C1)N2Cc1ccc(-c2cccs2)cc1 | 3.3%
O=C(N[C@H](CO)[C@H](O)c1ccc([N+](=O)[O-])cc1)C(Cl)Cl | -4.8%
COc1cc(C2Oc3c(OC)cc(CCCO)cc3C2CO)ccc1O (stereo not given) | 81.4%
OC[C@H]1O[C@@H](OC/C=C/c2ccc(O)cc2)[C@H](O)[C@@H](O)[C@@H]1O | 16.4%
O=C1CCN(Cc2cccc(F)c2)CCCOCCN1 | 0.4%
CCOC(=O)c1[nH]c2c(c1C)CCC(c1ccco1)C2 (stereo not given) | -1.6%
Cc1cccc(NC(=O)N[C@@H]2N=C(c3ccccc3)c3ccccc3N(C)C2=O)c1 | ? | nsP2 cell sec=14.8%;NSP2 full ctr=?;Furin counterscr=-9.5%;NS23 peptide cs=?;Papain cs=-10.7%;nsP2pro confirm=?;HCV NS3 counter=i
Fc1cccc(-c2nc3ccccc3s2)c1 | -1.8%
Fc1ccc(CN2CCn3c(nnc3-c3ccncc3)C2)cc1 | -4.8%
COC(=O)C1CC2=CC(=O)CCC2(C)C23OC2CC2(C)C(CC[C@]24CCC(=O)O4)C13 (stereo not given in full) | -9.4%
CC1=C(C(=O)N(C)C)C(c2ccccc2Br)N=C(Nc2nc3ccccc3o2)N1 (stereo not given) | i
Cc1ccc(OCC(=O)N2CCN(CCc3ccncc3)CC2)cc1 | -27.3%
CCC(CN)CC(C)CNCC(O)CNCC(CC)CC(CC)CN (stereo not given) | -5.3%
CC(=O)Nc1ccc(NC(=O)CCC(=O)c2ccc(C)cc2)cc1 | -6.6%
CC(C)n1nccc1S(=O)(=O)N[C@@H]1[C@@H](Cc2ccccc2)[C@H]2OCC[C@@H]12 | -8.9%
CC1(C)CC=C(C#Cc2ccccc2)c2cc(/C=C/c3ccc(C(=O)O)cc3)ccc21 | 65.7%
O=c1oc2c3c(ccc2c2ccccc12)OCN(Cc1cccc(Cl)c1)C3 | -12.6%
Oc1ccc([C@H]2CNCc3c2ccc(O)c3O)cc1O | 3.51µM* | nsP2 cell sec=-20.9%;NSP2 full ctr=?;Furin counterscr=-11.5%;NS23 peptide cs=23.1µM*;Papain cs=-4.7%;nsP2pro confirm=5.04µM*;HCV NS3 counter=0.58µM*
